Among the data in PubChem BioAssay are z-score values, retold here.

The nature of this assay: compound effects on multiple myeloma cell viability – MM1S, calcein-AM fluorescence, 48 h, basal, profiling panel (AID 1165).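 Further: viability of MM1S multiple myeloma cells under basal unstimulated conditions; test concentration not given here.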 The following applies: higher = more signal.
Turning to `C=C(CCCC)/C(=C/C[C@@H](OC(=O)c1ccncc1)c1cccc(OCCO)c1)c1cnc2ccccc2c1`, the z-score is -2.65.
For `CC(=O)n1cc(C(O)C2C=CC3C(=O)N(c4ccccc4)C(=O)C3N2Nc2ccccc2)c2ccccc21` (stereo not given) the value was -1.06; for `C=CCN1C(=O)[C@]2(CC=C)N=C(c3ccc(OCCCO)cc3)O[C@@H]2c2ccccc21`, -3.48.
For `CCOC(=O)C[C@H]1[C@H](OC(=O)Cc2ccc3c(c2)OCO3)[C@@H](NC(=O)C2CCCCC2)c2cc(OCCCO)ccc2N1C(=O)c1ccc2ccccc2n1` the value was 0.435; for `O=C1O[C@@H](c2ccccc2)[C@@H](c2ccccc2)N2[C@@H](c3ccccc3OCCO)[C@]3(C(=O)Nc4ccc(C#CC5=CCCCC5)cc43)[C@@H](C(=O)NC[C@H](O)c3ccccc3)[C@H]12`, -3.25; for `O=C1OCC=C[C@H]2OC34C=CCN(Cn5nnc6ccccc65)C(=O)[C@H]3N(CCCCCCO)C(=O)[C@@H]4[C@@H]12` (stereo not given in full), 1.15.
Consider `COCCCNC(=O)[C@]1(Cc2ccccc2N=[N+]=[N-])N=C(c2ccc(OCCCO)cc2)O[C@@H]1c1ccccc1N=[N+]=[N-]`, for which the z-score is -3.52.
For `CC(C)c1ccc(NN2C(C(O)c3ccco3)C=CC3C(=O)N(c4ccccc4)C(=O)C32)cc1` (stereo not given) the value was -0.155.
The result for `Cc1ccc(S[C@]2(C(=O)NCC(C)C)CC(=O)N(Cc3ccccc3Cl)[C@@H]2c2ccc(CO)cc2I)cc1` reads -1.94; that for `C=CCC(OC(C)=O)[C@@H]1[C@@H](N(Cc2ccc(-c3ccccc3)cc2)C(=O)c2cccc3ccccc23)c2cc(OCCCO)ccc2N1C(=O)Cc1ccc2ccccc2c1` (stereo not given in full), -0.211; that for `CC=CC(O)C1C=CC2C(=O)N(C)C(=O)C2N1Nc1ccc([N+](=O)[O-])cc1[N+](=O)[O-]` (stereo not given), -1.73.
For `CC(C)(C)OC(=O)CC[C@]1(C(=O)NCCN2CCOCC2)N=C(c2ccc(OCCCO)cc2)O[C@H]1c1ccccc1` the value was 0.251; for `CCCCC(=C=CC[C@@H](O)c1ccc(OCCO)cc1)C[C@@H](O)COCc1ccccc1`, -1.35; for `COC(=O)[C@H](Cc1ccccc1)N1CC(/C=C/C2CC2)=C[C@@H]1[C@@H](O)Cc1ccccc1`, -3.21.
Turning to `COCCOC(=O)N1C(=O)[C@@]2(c3cc(C#CCC(C(=O)OC)C(=O)OC)ccc31)[C@H](c1ccc(OCCO)cc1)N1[C@H](c3ccccc3)[C@H](c3ccccc3)OC(=O)[C@H]1[C@@H]2C(=O)N1CCN(c2ncccn2)CC1`, the z-score was -0.0585.
For `CN(C)C(=O)[C@]1(CCC(=O)OC(C)(C)C)N=C(c2ccc(OCCCO)cc2)O[C@@H]1c1ccccc1` the value was 0.387; for `COCCOC(=O)N1C(=O)[C@@]2(c3cc(C#CC4(O)CCCCCC4)ccc31)[C@H](C(N)=O)[C@H]1C(=O)O[C@H](c3ccccc3)[C@H](c3ccccc3)N1[C@@H]2c1ccccc1OCCO`, -3.42; for `CC(CO)N1C(=O)[C@@H]2C3C(=O)OCCC/C=C\[C@H]3OC23C=CCN(Cn2nnc4ccccc42)C(=O)[C@@H]13` (stereo not given in full), 1.76.
Consider `COC(=O)[C@@]1(Cc2ccc(OC)cc2)[C@H]2c3cc(C(=O)N(C)C)n(CCc4c[nH]c5ccc(O)cc45)c3C[C@H]2CN1C(=O)c1ccccc1`, for which the z-score is -1.98.
For `O=c1cccc(-c2cccc(Cl)c2)o1` the value was -0.345; for `O=C1O[C@H](c2ccccc2)[C@H](c2ccccc2)N2[C@H]1[C@@H](C(=O)O)[C@]1(C(=O)Nc3ccccc31)[C@H]2c1ccc(O)cc1`, 0.0137.
For `COCCOC(=O)N1C(=O)[C@@]2(c3ccccc31)[C@H](C(=O)N1CCN(c3ncccn3)CC1)[C@H]1C(=O)O[C@H](c3ccccc3)[C@H](c3ccccc3)N1[C@@H]2c1ccc(OCCO)cc1` the value was -0.198; for `CCOC(=O)C1=C[C@@H](c2ccccc2)N(S(=O)(=O)c2ccc(C)cc2)[C@H]1c1cccc(Cl)c1`, -1.33; for `O=C1c2ccccc2[C@](Cc2ccccc2I)(C(=O)NCCN2CCOCC2)[C@H](c2ccc(CO)cc2)N1Cc1ccccc1`, 0.211.
For `O=C(O)[C@H]1C[C@H]2C(=O)N3CCC[C@H]3C(=O)N2[C@H]1c1cccc(OCCO)c1` the value was 0.792.
